Experimental data from PubChem BioAssay AID740 (SRMLSC, 2007).
In all, about 96,000 compounds went through this assay and about 65 (0.07%) were called active. Shown is part of a subset that was picked to be rich in actives. A number with no mark means an inactive call. No stated cut-off is given here; in the data, active means inhibition above about 25%; inactive means the rest.

test: unspecified inhibition readout at 50 µM (AID 740); settings: unspecified screen; hits give high values

| Compound | inhibition |
| --- | --- |
| O=C(Nc1cccc(O)c1)c1noc2c1CCc1ccccc1-2 | 66.5% (active) |
| CCC(C)NC(=O)Cn1nc([N+](=O)[O-])c(Cl)c1C (stereo not given) | 0.92% |
| COC(=O)c1ccc2ccn(CC(=O)NC(C)C)c2c1 | inactive |
| Cc1nc(C)c(C(=O)C2=C(O)C(=O)N(CCN(C)C)C2c2ccccc2)s1 (stereo not given) | 0.19% |
| Cc1ccc(NC(=S)C2=C(O)c3ccccc3N(C)S2(=O)=O)cc1 | 9.88% |
| O=C(Nc1ccccc1)N1CCn2c1nc1ccccc12 | 1.31% |
| CCNc1nc(NCC)nc(SCCOC(=O)COc2ccc(Cl)cc2Cl)n1 | inactive |
| COc1cc(OC)c(C2=NOC(C(=O)Nc3cc(C)nn3-c3ccccc3)C2)cc1Cl (stereo not given) | 0.65% |
| COc1ccc(NC(=O)CCN2CCCCCC2)c(OC)c1 | 0.25% |
| NS(=O)(=O)c1ccc(CCNC(=O)C2CCCCN2S(=O)(=O)c2ccccc2)cc1 (stereo not given) | 80.3% (active) |
| Cc1ccccc1NC(=S)C1=C(O)c2sccc2N(C)S1(=O)=O | inactive |
| Cc1ccc(/C=C/C(=O)c2c(C)cc(C)[nH]c2=O)cc1 | 35.2% (active) |
| CN1c2ccccc2C(O)=C(C(=S)Nc2ccccc2)S1(=O)=O | inactive |
| COc1ccc(OC)c(C2=NOC(C(=O)Nc3cc(C)nn3-c3ccccc3)C2)c1 (stereo not given) | 48.2% (active) |
| CC(C)(c1ccccc1)c1ccc(OCCn2cnc3ccccc3c2=O)cc1 | inactive |
| CC(=O)Cc1nsc(NC(=O)c2ccc(-c3ccccc3Cl)o2)n1 | inactive |
| COC(=O)CC(NC(=O)c1ccco1)c1ccc(C(C)C)cc1 (stereo not given) | inactive |
| COc1ccc2c(c1OC)C(=O)OC2c1c(O)n(Cc2ccc(F)cc2)c(=O)[nH]c1=O (stereo not given) | inactive |
| CC(=O)Nc1sc(C)c(C)c1C(=O)OC1CCOC1=O (stereo not given) | inactive |
| CCOC(=O)c1c(NC(=O)CN2CCOCC2)sc2c1CC(C)(C)OC2 | 1.02% |
